Records with an inconclusive call do not appear. Unmarked numbers belong to inactive results. Calls of active or inactive are those of the source. The call rests on the fitted dose curve; in most records, active means well fitted cell-killing curve with a large enough effect; inconclusive means small, poorly fitted or top-dose-only effect; inactive means flat fitted curve, though single readings scatter.
experiment: Cellular viability qHTS for adrenocortical cancer (ACC) cell line NCI-H295R (AID 1963990); settings: CellTiter-Glo ATP luminescence, 48 h; series mostly up to 46.1 µM; activity change, negative = viability loss: at the top concentration; further: nearly all actives have a fitted effect of over 60% in size;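 on activity change, negative = viability loss: 0% = DMSO only wells and -100% = full killing with cytotoxic reference compound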
Procedure, shortened: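 Compound titrations (up to 46 uM final) are applied to NCI-H295R cultures for 48 h at 37C. Viable cell number is estimated by CellTiter-Glo signal, normalised to DMSO and doxorubicin controls.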
Potency means the concentration at half of the fitted maximal effect.

Row | SMILES | Potency | activity change, negative = viability loss
1 | C#C[C@]1(OC(C)=O)CC[C@H]2[C@@H]3CCC4=C/C(=N/O)CC[C@@H]4[C@H]3CC[C@@]21CC | 20.6 µM (active) | –
2 | Oc1cccc(O)c1 | – | -18.8%
3 | O=C1Cc2cc(C(=O)NC3C[C@H]4CC[C@@H](C3)N4S(=O)(=O)CC3CCN(CCCC(F)(F)F)CC3)c(Cl)cc2N1 (some centres not stated) | – | -2.48%
4 | CCCCC1C(=O)N(c2ccccc2)N(c2ccc(O)cc2)C1=O (configuration not stated) | 5.17 µM (active) | –
5 | CCOC(=O)c1ccc(O)c(O)c1 | – | -18.4%
6 | C[C@@H]1CCN(C(=O)CC#N)C[C@@H]1N(C)c1ncnc2[nH]ccc12 | – | -4.4%
7 | CC(C)(c1ccc(OCC(O)CO)cc1)c1ccc(OCC(O)CCl)cc1 (configuration not stated) | – | -8%
8 | Cc1c(Cn2ccnc2)c2ccccc2n1CCC(=O)O | – | -3.86%
9 | C#Cc1cccc(Nc2ncnc3cc4c(cc23)OCCOCCOCCO4)c1 | 11.2 µM (active) | –
10 | CCOc1cc(/C=C2/C(=O)N(c3ccccc3)N=C2C)cc(Cl)c1OCC(=O)OC | – | -25.1%
11 | [O-][n+]1ccccc1SSc1cccc[n+]1[O-] | 0.0893 µM (active) | –
12 | C=C1CCC[C@]2(C)C=C3OC(=O)C(C)=C3C[C@@H]12 | – | -6.07%
13 | Cc1cc(Nc2cc(N)ncn2)c(=O)n2c1C(=O)NC21CCCCC1 | – | -11.7% [at 20 µM]
14 | O=C(CN1CCN(Cc2ccc3c(c2)OCO3)CC1)N1c2ccccc2Sc2ccccc21 | – | 7.58%
15 | Nc1ccc(N=Nc2ccccc2)c(N)n1 | – | -9.77%
16 | CCOC(=O)[C@H](CCc1ccccc1)N[C@@H](C)C(=O)N1Cc2ccccc2C[C@H]1C(=O)O | 16.4 µM (active) | –
17 | O=C(OCC(COC(=O)c1cccnc1)(COC(=O)c1cccnc1)COC(=O)c1cccnc1)c1cccnc1 | – | -26.9%

Source: PubChem BioAssay (NCATS)
